According to ChEMBL document CHEMBL3988442, “University of Dundee, Small-Polar-MMV Screening Library” (2021):
Among all 48,000 compounds or so, about 13,000 (27%) showed an effect of 50% or more. The list shows a part of the results.

These compounds were tested on Wolbachia pipientis (assay: Anti-Wolbachia Cell-Based Screen). Settings: 5 µM.
Format: functional
Set-up: scale not given: in the data most compounds retested in dose-response had high values

| Compound | Percent Effect [%] |
| --- | --- |
| CN(CCc1ccccc1)c1cnn(CC(=O)N2CCOCC2)c(=O)c1 | 17.19 |
| Cc1nc(CN2C(=O)C[C@@H]3[C@@H]2CCN3Cc2cnn(C)c2)cs1 | 96.83 |
| Cc1cc(Cc2ccccc2F)cc(C2CCCNC2)n1 (configuration not stated) | 100.5 |
| CSc1ccc(OC(C)C(=O)Nc2cc(C)n[nH]2)cc1 (configuration not stated) | -10.9 |
| OCCC1CN(c2ncnc3[nH]cnc23)CCN1Cc1ccccc1F (configuration not stated) | -3.014 |
| CCC1CN(C(=O)Cc2coc(-c3ccccc3)n2)CCO1 (configuration not stated) | -15.78 |
| Cc1cnc(N2CCC3(CCC(C(=O)NC(C)C)OC3)CC2)nc1 (configuration not stated) | -9.523 |
| COc1cccc2c1OCC(CNC(=O)Cc1csc(C(C)=O)c1)C2 (configuration not stated) | -8.032 |
| Cn1cc(CN2CCC(F)(F)C3(CCN(c4cnccn4)C3)C2)cn1.O=C(O)C(F)(F)F.O=C(O)C(F)(F)F (configuration not stated) | -4.979 |
| NC(=O)c1ccc(C(=O)N(Cc2ccc(O)cc2)CC2CC2)cc1 | -2.707 |
| CCNC(=O)C(C)NC(=O)Nc1ccccc1SC(F)(F)F (configuration not stated) | -8.555 |
| Cc1cc(CN2CCOC(C)(C(=O)N3CCOCC3)C2)no1 (configuration not stated) | 109.8 |
| CCOC(=O)c1nc(CN2CCN(C(=O)NC3CCCCC3)CC2)cs1 | 0.1108 |
| Cc1ccc2c(c1)OC(C)CN2C(=O)CCc1cscn1 (configuration not stated) | -1.954 |
| CCOC1CC2(CCN(C(=O)Cc3ccccn3)CC2)C1.O=C(O)C(F)(F)F | -13.33 |
| Cc1ccc(N2CCCC3(COCCN(c4ncccn4)C3)C2)nn1.O=C(O)C(F)(F)F (configuration not stated) | 82.98 |
| CC1CCCCN1C(=O)CN1CCN(c2ccc3nncn3n2)CC1 (configuration not stated) | -2.497 |
| Cl.Clc1ccc(-c2ccc(C3CNCCO3)nc2)cc1 (configuration not stated) | 122.6 |
| CCN(Cc1nc2c(cnn2C)c(=O)[nH]1)c1cc(C)ccc1C | -12.64 |
| CC(C(=O)Nc1ccc(N2CCOCC2)nc1)n1cncn1 (configuration not stated) | 104.2 |
| COc1ccc(C(=O)N2CCOCC(CO)C2)cc1N1CCOCC1 (configuration not stated) | 2.678 |
| CSCc1cc(F)ccc1CNCc1cccnc1 | 101.5 |
| Cc1ccsc1C1CCCCCN1Cc1cn(C)nc1C (configuration not stated) | 87.45 |
| Cn1ccnc1C(=O)N1CCC2(CCN2c2ncccn2)C1.O=C(O)C(F)(F)F (configuration not stated) | 99.87 |
| Cc1cc(NC(=O)Cc2ccccc2O)c[nH]c1=O | 7.885 |

| Compound | Percent Effect [%] |
| --- | --- |
| CC(NC(=O)NCCCO)c1ccc2c(c1)OCCO2 (configuration not stated) | 6.207 |
| Cc1ccc(S(=O)(=O)N(C)Cc2nccs2)cc1N(C)C | 7.403 |
| CS(=O)(=O)N1CCC(c2nccn2Cc2ccccn2)CC1 | 3.46 |
| C[C@H]1C(=O)NC[C@H]2CN(CCc3ccccc3)C[C@H]21.O=C(O)C(F)(F)F | 113.2 |
| CC(Oc1ccccc1C#N)C(=O)NC1CC1 (configuration not stated) | 12.68 |
| CC(=O)Nc1ccccc1Sc1nc(Br)nn1C | 114.6 |
| O=S(=O)(NCCC(O)c1cccs1)c1ccccc1 (configuration not stated) | 2.573 |
| O=C(NCC1CC1)C1CN(C(=O)c2cccs2)CC12CCOCC2 (configuration not stated) | -5.71 |
| COCc1cc(CN(C)C(C(=O)O)c2cc(C)c(OC)c(C)c2)n[nH]1 (configuration not stated) | 0.7136 |
| Cn1cnnc1C1CCCN(C(=O)NCc2ccccc2)C1 (configuration not stated) | -1.027 |
| CC(C)(O)CNC(=O)c1sccc1Br | 4.512 |
| Cn1cnnc1C1CCCN(C(=O)c2cnc3ccccc3n2)C1 (configuration not stated) | -5.928 |
| c1ccc(CNc2ncc(CN3CCCN4CCC[C@H]4C3)cn2)cc1 | -5.428 |
| c1cnc(Nc2cncc(C3CCCN(c4ncccn4)C3)n2)nc1 (configuration not stated) | 144.2 |
| CCC(C)NC(=O)c1cccc(CNC(=O)CC(F)(F)F)c1 (configuration not stated) | 4.521 |
| CC(C)C(=O)N1CCC(Cc2nccnc2Nc2ccccn2)CC1 | 100.8 |
| Cc1cc(C)c(C#N)c(NCCSc2nncn2C)n1 | 98.82 |
| COc1cccc([C@H]2CN(C(C)=O)[C@@H]3CCN(Cc4ccsc4)C[C@H]23)c1.Cl | 57.96 |
| CC(C)(C)c1cc(CN2CCOC(CN)C2)n[nH]1 (configuration not stated) | -6.517 |
| FC(F)c1nnc2ccc(N3CCC4(CCOC4)C3)nn12 (configuration not stated) | -11.38 |
| COC(=O)c1cnc(/C=C/c2ccc(C(=O)O)cc2)s1 | -4.44 |
| COCC1CC2(CCN(C(N)=O)CC2)CN1Cc1csc(C)n1.O=C(O)C(F)(F)F (configuration not stated) | -7.067 |
| CC(=O)N1C[C@@H]2CC[C@H](C1)N(C(=O)CCc1n[nH]c3c1CCCC3)C2 | -10.18 |
| Cn1ccnc1CN1CCN(c2ccc(C#N)cn2)CC1 | -0.9775 |
| CNC(=O)CN1CCOCC2(CCCN(Cc3ccc(F)cc3)C2)C1.O=C(O)C(F)(F)F.O=C(O)C(F)(F)F (configuration not stated) | 113 |

| Compound | Percent Effect [%] |
| --- | --- |
| CCOc1ccccc1C(=O)N1CCn2c(nnc2C(F)(F)F)C1 | -4.293 |
| CCOc1ccccc1N(C)C(=O)c1cscn1 | 11.28 |
| CCC(=O)N1CCN(C(=O)NCc2c(C)cc(C)cc2C)CC1 | 2.244 |
| Cc1nc(CN2CCC3(CCCN(C(=O)c4cnccn4)C3)C2)cs1.O=C(O)C(F)(F)F (configuration not stated) | -5.513 |
| O=C(NCC(O)c1ccsc1)c1sccc1OC(F)F (configuration not stated) | -10.31 |
| CCn1c(CN2CCCC(O)(c3ccc(F)cc3)CC2)cnc1SC.O=C(O)CC(O)(CC(=O)O)C(=O)O (configuration not stated) | 110.7 |
| NC(=O)c1c[nH]nc1NC(=O)c1ccc(Cl)cc1 | 91.07 |
| CN1CCN(Cc2ccccc2CNC(=O)c2cc(Br)ccc2F)CC1 | -18.53 |
| COc1ccc(OC)c(Sc2ncccc2C(=O)NCCSC)c1 | 104.4 |
| Cc1cnn(CCC(=O)N2CCC(Nc3cccnn3)CC2)c1 | 5.382 |
| Cc1ccoc1C(=O)N1CCC(n2cc(CO)nn2)CC1 | -7.426 |
| CCc1cnc(C)nc1NCCN1CCCCCC1 | -2.933 |
| O=C(Nc1cc(C(F)(F)F)c[nH]c1=O)N1CCOCC1 | 95.88 |
| CCc1cnc2c(c1Nc1ccc(C)c(F)c1)c(=O)n(C)c(=O)n2C | 84.08 |
| COc1cc(C(=O)N(Cc2cnn(C)c2)C(C)C)ccc1OC(C)C | 121.6 |
| Cc1cc(-c2cnc(N3CCOCC3)nc2-c2ccc(C)s2)on1 | 90.53 |
| Nc1ncccc1CN1C[C@@H](C(=O)O)[C@H](c2cccc(F)c2)C1 | -4.464 |
| CN1C(=O)CC[C@]12CC[C@@H](NC(=O)NCc1cccnc1)CC2.O=C(O)C(F)(F)F | 120.2 |
| CCc1cnc(N)nc1NCCCn1cc(Cl)cn1 | 12.08 |
| Cc1cc(C(=O)NCC2CCS(=O)(=O)C2)ccc1NC(=O)c1ccco1 (configuration not stated) | 105.8 |
| O=C(C[S+]([O-])Cc1ccc(F)cc1Cl)NC1CCCC1 (configuration not stated) | 9.339 |
| CC(C)N(C)Cc1ncn2c1CN(S(=O)(=O)c1cccs1)CCC2.O=C(O)C(F)(F)F | 2.779 |
| COCCN(C/C=C/c1ccccc1)Cc1ncc[nH]1 | 16.38 |
| CN(Cc1nc(CS(C)(=O)=O)no1)c1ccccc1 | 1.355 |
| O=C(c1cnc2c(cnn2C2CCCC2)c1)N1CCN(CCO)CC1 | 107.7 |

| Compound | Percent Effect [%] |
| --- | --- |
| CCCS(=O)(=O)N1CCN(c2ccnc(N3CCCCC3)n2)CC1 | -4.762 |
| CN(Cc1cccnc1)C1CC2(CCN(C(=O)c3ccnnc3)CC2)C1 | 9.482 |
| Cc1cccc(-c2ccc3nc(C4CCN(CC5CC5)CC4)nn3c2)c1.O=C(O)C(F)(F)F | 10.89 |
| CNC(=O)NCC1CCC2(CCN(C(=O)c3ccccn3)CC2)CO1.O=C(O)C(F)(F)F (configuration not stated) | 105.2 |
| CC(C)(C)c1n[nH]c(C2CN(C(=O)c3cnc[nH]3)CCO2)n1 (configuration not stated) | 97.58 |
| OCC1CN(Cc2nc(C(F)(F)F)cs2)c2ccccc2O1 (configuration not stated) | 3.254 |
| CC(C)n1cnnc1CCNCc1cn(CCC(N)=O)c2ccccc12 | -8.335 |
| CCC(CO)N(Cc1ccccn1)C(=O)c1ccc(C)c(Cl)c1 (configuration not stated) | -8.3 |
| O=C1CCc2cc(OCCN3CCc4cncnc4C3)ccc2N1 | 28.97 |
| CC(NC(=O)N(C)Cc1cnn(C)c1)c1nncn1C (configuration not stated) | -30.3 |
| CC(C)Oc1ccc(C(=O)NCc2ccc3c(c2)CCCN3C)cn1 | 82.05 |
| Cc1ccc(-c2cc(C(=O)NCCN3CCOCC3)n[nH]2)s1 | 2.618 |
| CCc1nc(CNc2cc(Cl)ccc2OCC2CCCO2)no1 (configuration not stated) | -12.87 |
| CSc1ncc(Cl)c(C(=O)NC(Cc2ccccc2)C(=O)O)n1 (configuration not stated) | 98.91 |
| CC(C)(C)c1cc(=O)[nH]c(-c2ccccc2CN2CCC[C@@H](O)C2)n1 | -11.42 |
| Cc1nnc(CN2CCC3(CCC(=O)N([C@H]4CC[C@H](O)CC4)C3)CC2)o1 | 5.383 |
| Cc1ccc(NC2CCN(C(=O)c3ccsc3)CC2)nn1 | -4.871 |
| CC(c1nc(C2CC2)no1)N1CCN(CCN2CCCC2=O)CC1 (configuration not stated) | 130.5 |
| CCOc1ccc(CNC(=O)c2cnc(OC)nc2)cc1 | -7.599 |
| O=C(CCS(=O)(=O)C1CCCC1)N1CCCC(n2ccnc2)C1 (configuration not stated) | 7.067 |
| CCC(O)CNC(=O)C1(N(C)Cc2ccccc2)Cc2ccccc2C1 (configuration not stated) | -9.431 |
| CN(C)CCNC(=O)c1nc2c(o1)CN(C(=O)c1cccnc1)C2.O=C(O)C(F)(F)F.O=C(O)C(F)(F)F | -13.48 |
